Source: the supplement of paper PMC11732987, “Enantioselective OTUD7B fragment discovery through chemoproteomics screening and high-throughput optimisation” (Communications Chemistry, 2025)

What was measured:
Assay in all cases: log2 ratio of Biotin-Ahx-Ub-VS probe labelling (fragment/DMSO); higher = less target engagement (more negative = stronger competition), active = hit call of the paper (q ≤ 0.05, log2 ratio ≤ -1)
Conditions in all cases: compound concentration: 200 uM; treatment time: 3 h
[1] = target: T1, USP19 (UniProt O94966)
T1 sequence (whole entry): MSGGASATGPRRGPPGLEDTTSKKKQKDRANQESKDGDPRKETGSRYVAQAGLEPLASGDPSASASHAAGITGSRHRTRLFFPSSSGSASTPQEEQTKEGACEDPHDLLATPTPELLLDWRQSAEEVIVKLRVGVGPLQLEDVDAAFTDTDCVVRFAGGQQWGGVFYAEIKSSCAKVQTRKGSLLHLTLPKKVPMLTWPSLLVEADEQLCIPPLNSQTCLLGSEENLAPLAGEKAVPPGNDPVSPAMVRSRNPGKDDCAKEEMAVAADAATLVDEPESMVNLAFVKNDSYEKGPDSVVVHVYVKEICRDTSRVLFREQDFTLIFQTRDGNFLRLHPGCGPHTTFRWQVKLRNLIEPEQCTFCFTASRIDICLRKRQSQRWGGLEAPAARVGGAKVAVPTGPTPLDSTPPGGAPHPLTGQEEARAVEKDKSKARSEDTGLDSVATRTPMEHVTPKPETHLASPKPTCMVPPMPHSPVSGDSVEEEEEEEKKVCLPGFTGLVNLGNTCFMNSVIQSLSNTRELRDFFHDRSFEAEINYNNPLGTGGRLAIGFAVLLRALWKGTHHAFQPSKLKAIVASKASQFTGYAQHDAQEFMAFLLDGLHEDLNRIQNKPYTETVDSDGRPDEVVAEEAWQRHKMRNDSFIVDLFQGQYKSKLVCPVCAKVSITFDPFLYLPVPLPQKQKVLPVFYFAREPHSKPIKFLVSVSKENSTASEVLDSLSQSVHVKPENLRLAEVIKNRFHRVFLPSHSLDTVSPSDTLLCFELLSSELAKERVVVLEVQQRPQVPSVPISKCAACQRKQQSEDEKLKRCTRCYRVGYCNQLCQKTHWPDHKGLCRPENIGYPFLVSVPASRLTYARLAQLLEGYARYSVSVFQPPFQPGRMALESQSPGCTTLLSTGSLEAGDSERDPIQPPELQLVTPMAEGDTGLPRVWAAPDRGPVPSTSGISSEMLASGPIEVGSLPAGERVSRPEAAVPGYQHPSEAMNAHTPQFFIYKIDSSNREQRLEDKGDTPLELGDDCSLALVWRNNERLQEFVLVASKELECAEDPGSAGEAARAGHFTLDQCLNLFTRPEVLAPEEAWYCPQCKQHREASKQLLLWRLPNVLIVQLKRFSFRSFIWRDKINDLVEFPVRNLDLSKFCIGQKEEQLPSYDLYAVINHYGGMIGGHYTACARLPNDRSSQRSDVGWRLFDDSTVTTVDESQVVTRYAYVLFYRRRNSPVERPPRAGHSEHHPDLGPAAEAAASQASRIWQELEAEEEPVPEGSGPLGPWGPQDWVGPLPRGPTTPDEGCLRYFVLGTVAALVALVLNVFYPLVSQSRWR
Method in brief: (§1)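 HEK293T lysate in Tris/CHAPS/IGEPAL buffer with protease inhibitors (495 µg per sample) was given fragment at 200 µM or vehicle for 3 h, in triplicate. It then received Biotin-Ahx-Ub-VS at 0.5 µM final for 1 h. Labelled DUBs were NeutrAvidin-enriched, digested with LysC and trypsin, and run by diaPASEF LC-MS/MS. Values are average log2 fragment/vehicle ratios by unpaired t-test on global-median-normalised Spectronaut quantities of proteins with ≥2 unique peptides.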

[2] = target: T2, USP22 (UniProt Q9UPT9)
T2 sequence (whole entry): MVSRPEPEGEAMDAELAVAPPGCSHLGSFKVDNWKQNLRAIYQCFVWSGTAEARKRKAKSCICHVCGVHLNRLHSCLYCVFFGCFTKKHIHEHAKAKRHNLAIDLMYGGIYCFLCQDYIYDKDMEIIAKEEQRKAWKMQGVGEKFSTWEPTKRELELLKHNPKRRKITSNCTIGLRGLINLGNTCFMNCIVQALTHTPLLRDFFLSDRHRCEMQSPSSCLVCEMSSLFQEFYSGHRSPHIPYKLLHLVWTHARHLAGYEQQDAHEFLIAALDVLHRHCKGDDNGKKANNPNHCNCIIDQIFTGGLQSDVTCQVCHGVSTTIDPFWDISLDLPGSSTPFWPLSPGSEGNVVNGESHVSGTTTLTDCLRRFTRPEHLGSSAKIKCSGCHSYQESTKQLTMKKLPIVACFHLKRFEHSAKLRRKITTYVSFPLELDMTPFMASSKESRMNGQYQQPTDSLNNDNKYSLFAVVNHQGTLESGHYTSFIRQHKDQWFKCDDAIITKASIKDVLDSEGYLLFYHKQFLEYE
Method in brief: as §1

[3] = target: USP24 (UniProt Q9UPU5)
Method in brief: as §1

[4] = target: T3, USP25 (UniProt Q9UHP3)
T3 sequence (whole entry): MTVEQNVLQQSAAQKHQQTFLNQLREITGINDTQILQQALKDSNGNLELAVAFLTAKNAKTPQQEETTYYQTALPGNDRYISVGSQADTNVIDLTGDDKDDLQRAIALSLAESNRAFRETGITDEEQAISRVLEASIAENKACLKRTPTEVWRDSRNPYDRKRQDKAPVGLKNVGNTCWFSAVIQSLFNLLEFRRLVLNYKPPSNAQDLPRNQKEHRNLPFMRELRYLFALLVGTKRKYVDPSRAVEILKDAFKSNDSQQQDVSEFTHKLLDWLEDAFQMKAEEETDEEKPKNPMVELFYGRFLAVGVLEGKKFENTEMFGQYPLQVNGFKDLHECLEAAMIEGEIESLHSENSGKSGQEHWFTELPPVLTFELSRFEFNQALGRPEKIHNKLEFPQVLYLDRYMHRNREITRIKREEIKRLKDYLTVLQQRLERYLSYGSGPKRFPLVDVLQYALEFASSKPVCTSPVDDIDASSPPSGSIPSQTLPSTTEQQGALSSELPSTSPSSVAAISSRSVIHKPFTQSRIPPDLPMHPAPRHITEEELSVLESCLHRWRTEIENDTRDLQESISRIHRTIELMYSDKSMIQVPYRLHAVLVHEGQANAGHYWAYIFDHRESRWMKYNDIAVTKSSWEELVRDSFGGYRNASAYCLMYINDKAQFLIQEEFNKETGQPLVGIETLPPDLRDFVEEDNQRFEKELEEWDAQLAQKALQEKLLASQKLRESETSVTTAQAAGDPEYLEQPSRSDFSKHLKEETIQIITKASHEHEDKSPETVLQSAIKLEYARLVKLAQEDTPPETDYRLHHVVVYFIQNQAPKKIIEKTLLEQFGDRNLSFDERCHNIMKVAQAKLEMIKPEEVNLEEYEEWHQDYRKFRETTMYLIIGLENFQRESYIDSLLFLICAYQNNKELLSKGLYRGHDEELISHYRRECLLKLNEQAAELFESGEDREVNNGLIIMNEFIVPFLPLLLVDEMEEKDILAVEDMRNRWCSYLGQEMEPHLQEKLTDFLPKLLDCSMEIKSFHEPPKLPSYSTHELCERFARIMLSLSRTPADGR
Method in brief: as §1

[5] = target: T4, USP28 (UniProt Q96RU2)
T4 sequence (whole entry): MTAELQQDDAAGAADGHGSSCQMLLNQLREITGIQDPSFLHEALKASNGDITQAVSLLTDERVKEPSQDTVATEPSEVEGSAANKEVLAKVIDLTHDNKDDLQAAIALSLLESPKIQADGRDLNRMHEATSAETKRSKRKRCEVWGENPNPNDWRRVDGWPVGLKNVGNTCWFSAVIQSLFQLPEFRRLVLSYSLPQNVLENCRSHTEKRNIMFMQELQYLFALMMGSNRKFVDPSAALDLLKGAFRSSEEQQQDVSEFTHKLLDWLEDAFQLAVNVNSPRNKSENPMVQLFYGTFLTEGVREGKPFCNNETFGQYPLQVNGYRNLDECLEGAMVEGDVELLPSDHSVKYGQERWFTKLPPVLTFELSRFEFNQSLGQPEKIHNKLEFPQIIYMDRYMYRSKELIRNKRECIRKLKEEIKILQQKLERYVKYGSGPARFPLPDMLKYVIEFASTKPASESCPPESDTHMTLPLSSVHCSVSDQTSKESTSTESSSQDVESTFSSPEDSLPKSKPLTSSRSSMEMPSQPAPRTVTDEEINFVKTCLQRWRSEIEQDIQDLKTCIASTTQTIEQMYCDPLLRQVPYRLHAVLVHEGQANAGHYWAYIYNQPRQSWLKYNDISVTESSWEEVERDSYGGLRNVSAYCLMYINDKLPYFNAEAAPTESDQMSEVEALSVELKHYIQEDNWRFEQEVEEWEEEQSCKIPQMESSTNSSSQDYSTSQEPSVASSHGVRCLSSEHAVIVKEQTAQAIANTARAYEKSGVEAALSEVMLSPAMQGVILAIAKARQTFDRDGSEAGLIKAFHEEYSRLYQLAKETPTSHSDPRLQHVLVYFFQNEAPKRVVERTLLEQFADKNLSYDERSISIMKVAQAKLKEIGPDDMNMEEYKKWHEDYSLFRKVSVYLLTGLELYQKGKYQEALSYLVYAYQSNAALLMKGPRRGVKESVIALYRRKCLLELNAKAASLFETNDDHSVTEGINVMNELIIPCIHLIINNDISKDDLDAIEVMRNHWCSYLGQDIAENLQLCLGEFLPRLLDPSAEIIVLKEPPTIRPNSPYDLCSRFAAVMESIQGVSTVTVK
Method in brief: as §1

Measured: log2 ratio of Biotin-Ahx-Ub-VS probe labelling

Chain of USP24 (Q9UPU5 whole entry): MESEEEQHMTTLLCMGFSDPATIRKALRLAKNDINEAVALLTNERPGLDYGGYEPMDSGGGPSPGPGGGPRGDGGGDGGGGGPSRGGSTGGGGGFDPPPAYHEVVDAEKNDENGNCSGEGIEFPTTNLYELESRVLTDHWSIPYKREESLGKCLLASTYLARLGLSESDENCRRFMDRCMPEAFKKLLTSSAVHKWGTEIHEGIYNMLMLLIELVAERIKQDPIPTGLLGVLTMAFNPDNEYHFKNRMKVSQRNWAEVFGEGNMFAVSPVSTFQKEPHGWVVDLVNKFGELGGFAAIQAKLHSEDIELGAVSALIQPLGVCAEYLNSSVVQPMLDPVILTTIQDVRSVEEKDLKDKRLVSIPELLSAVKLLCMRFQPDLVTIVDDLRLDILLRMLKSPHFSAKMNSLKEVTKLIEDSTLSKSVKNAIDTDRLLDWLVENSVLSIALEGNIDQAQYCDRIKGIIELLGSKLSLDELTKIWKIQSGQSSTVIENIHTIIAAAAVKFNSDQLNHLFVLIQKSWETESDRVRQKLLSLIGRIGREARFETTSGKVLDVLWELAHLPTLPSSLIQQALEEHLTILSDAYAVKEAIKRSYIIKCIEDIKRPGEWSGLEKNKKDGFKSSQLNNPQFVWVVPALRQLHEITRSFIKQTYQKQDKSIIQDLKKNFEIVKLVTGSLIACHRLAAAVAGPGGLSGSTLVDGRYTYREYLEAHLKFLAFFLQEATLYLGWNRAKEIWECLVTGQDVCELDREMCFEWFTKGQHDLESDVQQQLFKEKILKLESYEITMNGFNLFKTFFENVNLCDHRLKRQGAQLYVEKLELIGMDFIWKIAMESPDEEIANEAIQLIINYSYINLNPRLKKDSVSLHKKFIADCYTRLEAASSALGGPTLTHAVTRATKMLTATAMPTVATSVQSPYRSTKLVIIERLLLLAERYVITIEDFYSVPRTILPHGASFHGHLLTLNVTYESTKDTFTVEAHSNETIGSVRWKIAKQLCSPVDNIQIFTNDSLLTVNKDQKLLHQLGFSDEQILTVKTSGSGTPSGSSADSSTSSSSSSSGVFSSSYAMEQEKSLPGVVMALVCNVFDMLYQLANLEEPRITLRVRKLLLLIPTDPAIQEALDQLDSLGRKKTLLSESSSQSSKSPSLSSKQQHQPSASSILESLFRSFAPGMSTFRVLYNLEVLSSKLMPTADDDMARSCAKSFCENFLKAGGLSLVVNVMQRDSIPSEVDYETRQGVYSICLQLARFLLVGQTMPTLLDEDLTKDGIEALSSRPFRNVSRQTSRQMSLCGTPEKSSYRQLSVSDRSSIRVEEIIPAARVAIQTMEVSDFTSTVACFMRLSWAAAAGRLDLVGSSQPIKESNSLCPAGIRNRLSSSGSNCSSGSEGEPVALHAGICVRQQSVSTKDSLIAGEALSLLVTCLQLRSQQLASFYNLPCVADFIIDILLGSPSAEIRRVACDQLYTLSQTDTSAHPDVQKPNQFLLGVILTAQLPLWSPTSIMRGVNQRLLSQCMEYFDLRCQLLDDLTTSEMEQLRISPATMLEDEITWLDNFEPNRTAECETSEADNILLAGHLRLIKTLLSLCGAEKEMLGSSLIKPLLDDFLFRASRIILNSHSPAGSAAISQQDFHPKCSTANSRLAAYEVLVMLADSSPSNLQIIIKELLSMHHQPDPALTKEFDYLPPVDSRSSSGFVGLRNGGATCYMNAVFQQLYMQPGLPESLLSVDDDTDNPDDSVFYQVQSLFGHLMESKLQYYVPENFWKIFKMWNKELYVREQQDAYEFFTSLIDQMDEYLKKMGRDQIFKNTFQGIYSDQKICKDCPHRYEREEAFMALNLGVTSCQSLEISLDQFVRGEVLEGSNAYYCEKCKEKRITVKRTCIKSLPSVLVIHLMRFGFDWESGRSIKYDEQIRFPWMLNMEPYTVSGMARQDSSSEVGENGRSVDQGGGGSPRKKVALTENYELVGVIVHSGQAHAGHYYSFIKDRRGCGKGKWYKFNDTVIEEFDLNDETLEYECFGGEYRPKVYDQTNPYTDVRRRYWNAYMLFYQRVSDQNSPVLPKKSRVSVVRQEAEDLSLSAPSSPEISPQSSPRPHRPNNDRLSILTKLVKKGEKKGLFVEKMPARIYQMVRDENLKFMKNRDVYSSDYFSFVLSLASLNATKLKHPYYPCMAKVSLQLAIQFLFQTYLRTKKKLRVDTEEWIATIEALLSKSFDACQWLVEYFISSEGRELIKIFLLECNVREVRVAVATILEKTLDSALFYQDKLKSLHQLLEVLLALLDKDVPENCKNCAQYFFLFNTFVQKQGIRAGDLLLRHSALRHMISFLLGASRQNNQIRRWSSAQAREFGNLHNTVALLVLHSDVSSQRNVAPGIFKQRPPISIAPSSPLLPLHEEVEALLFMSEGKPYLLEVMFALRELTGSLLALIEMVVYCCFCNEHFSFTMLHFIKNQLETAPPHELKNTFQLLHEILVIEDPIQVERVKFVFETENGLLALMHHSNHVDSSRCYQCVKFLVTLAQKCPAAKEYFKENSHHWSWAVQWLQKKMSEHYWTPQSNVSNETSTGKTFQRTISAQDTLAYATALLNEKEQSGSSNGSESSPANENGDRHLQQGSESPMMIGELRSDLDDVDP

CC(NC(=O)CCl)c1cnn(C2CC2)c1 (stereo not given)
inactive: [1] -0.305 | [2] -0.22 | [3] -0.409 | [4] -0.784 | [5] -0.621
